Data as given in publication PMC12040169 (PLOS Biology, 2025).

The molecules below were run on T1, C. trachomatis L2/434/Bu expressing GFP (CTL2-GFP). Settings: total inclusion area; 28.5 h, 10 µM; inhibitor.
T1 construct: L2/434/Bu GFP intracellular growth in HeLa cells
Set-up: species or system HeLa; C. trachomatis total inclusion area by high-content imaging, normalised to DMSO
Excerpt: We screened a library of 36,785 small molecules displaying drug-like properties and covering a wide chemical space (Fig 1A and S2A Data). In this process, we also complemented the assay described above with an imaging-based readout (Fig 1B). After measurements of bulk GFP and resorufin fluorescence, cells were fixed, stained with the DNA dye Hoechst, and imaged at a high-content imaging platform to detect chlamydial inclusions (GFP) and host cell nuclei (Hoechst). The total area and number of inclusions in individual wells and the number of nuclei then served as additional proxies for chlamydial growth and host cell viability. […] MICs were calculated as described above.

SMILES	% of control remaining
O=C(c1cccc(S(=O)(=O)F)c1)N1CCCCC1 [CBK074224]	0.8769
CCOC(=O)CC(C)(O)P(=O)(OC)OC (stereo not drawn) [CBK261287]	1.025
S=P(Oc1ccccc1)(Oc1ccccc1)Oc1ccccc1 [CBK260987]	0.9936
